Measurements from ChEMBL document CHEMBL3988442, “University of Dundee, Small-Polar-MMV Screening Library” (2021).
The whole screen tested about 48,000 compounds, of which about 13,000 (27%) showed an effect of 50% or more. Some of the results follow.

The compounds below were run on Wolbachia pipientis (assay: Anti-Wolbachia Cell-Based Screen). Details: 5 µM.
Assay type: functional
Set-up: scale not given: in the data most compounds retested in dose-response had high values

| SMILES | Percent Effect [%] |
| --- | --- |
| CCn1cc(CN2CCCN(C(=O)c3sccc3C#N)CC2)cn1 | -3.745 |
| CC(C)(C)CC(=O)N1CCCC2(CC(C(=O)Nc3ccccc3)=NO2)C1 (stereo not drawn) | 98.19 |
| CCOC(=O)N(C)C1CCN(Cc2ccsc2)CC1 | -3.636 |
| CC(C)(NCC(=O)N1CCCC(C(N)=O)C1)c1ccc(Cl)cc1 (stereo not drawn) | 1.343 |
| Cc1ccccc1OCCC(=O)N(C)Cc1c(C)noc1C | -17.09 |
| CC(=O)c1c(F)cccc1N1CCC(CS(N)(=O)=O)CC1 | -2.597 |
| O=S(=O)(c1ccccc1)N1CCOC(Cn2ccnc2)C1 (stereo not drawn) | 143.1 |
| CN(C)C1CCN(C(=O)c2cc3c(s2)CCN3C(=O)C2CC2)CC1.O=C(O)C(F)(F)F | -3.085 |
| Cc1ccc(C(=O)NCC(c2cnn(C)c2)N(C)C)c(O)c1 (stereo not drawn) | 194.8 |
| Cc1cc(C[S+]([O-])CC(=O)Nc2c(C)cccc2C)no1 (stereo not drawn) | 4.503 |
| Cc1nnc(NC(=O)NCc2ccc(N3CCC(C)CC3)nc2)s1 | 109.6 |
| O=C(O)C(F)(F)F.O=C(c1cccc(F)c1)N1CCC2(CC1)CC(N1CCOCC1)C2 | 110.5 |
| CN(C)c1nccc(C2CCCCN2Cc2cnn3cccnc23)n1 (stereo not drawn) | 74.52 |
| CCOCC(O)CN1CCN(C(=O)c2ccc(OC)cc2)CC1 (stereo not drawn) | 101.3 |
| Cc1cccc(CN2Cc3ncn(C)c3C(COCC(=O)N(C)C)C2)n1.O=C(O)C(F)(F)F.O=C(O)C(F)(F)F.O=C(O)C(F)(F)F (stereo not drawn) | 115.6 |
| CC(C)c1nccn1-c1cncc(C2CCCN(C3CCCCC3)C2)n1 (stereo not drawn) | 98.48 |
| CC(Cn1ccnc1)NC(=O)NCCc1ccc2c(c1)OCCO2 (stereo not drawn) | 0.8239 |
| Cc1cnn(-c2cncc(C(N)=O)c2)c1 | -7.115 |
| CCC(C)(NCC(=O)N(c1ccccc1)C(C)C)c1nc(C)cs1 (stereo not drawn) | -6.604 |
| CCCc1n[nH]c(C2CN(C(=O)Cn3ccccc3=O)CCO2)n1 (stereo not drawn) | 125.8 |
| Cl.Fc1cccc(F)c1Cn1c(C2CCCNC2)cc2cccnc21 (stereo not drawn) | 125.8 |

| SMILES | Percent Effect [%] |
| --- | --- |
| CS(=O)(=O)N1Cc2nc(C(=O)NCc3ccccc3)oc2C1 | 1.051 |
| COc1cccn(C(C)C(=O)NC2CCCC2)c1=O (stereo not drawn) | 10.4 |
| CCN(CC)C1(Cc2cc(-c3cccc(O)c3)on2)COC1 | -3.325 |
| O=C([C@@H]1COC[C@H]2CN(C3CCCCC3)C[C@H]21)N1CCOCC1 | -4.013 |
| CC(C)c1ccc(C(O)Cn2c(=O)c(C#N)cn(C3CC3)c2=O)cc1 (stereo not drawn) | -1.509 |
| CN(C)CCNC(=O)CC1CCN(c2cccnn2)CC1 | 87.97 |
| CCOCCn1c(=O)[nH]c2cc(C(=O)N(C)Cc3nc(C)c[nH]3)ccc21 | -5.58 |
| O=C(NCc1cccnc1)N1CCn2c(Cn3cccn3)cnc2C1 | 2.46 |
| O=C(N1CCOCC1)[C@@]12CCO[C@@H]1CCN(CCN1CCCCC1)C2.O=C(O)C(F)(F)F.O=C(O)C(F)(F)F | 12.15 |
| O=C(Nc1cc(F)ccc1OCC1CCCO1)c1ccccn1 (stereo not drawn) | -3.019 |
| COCCN1CCOCC12CCN(Cc1ccn(C)n1)CC2.O=C(O)C(F)(F)F.O=C(O)C(F)(F)F | -14.13 |
| O=C1COc2ccc(C(=O)NS(=O)(=O)c3ccc(F)cc3F)cc2N1 | 1.32 |
| Cn1c(CN2CCCCC2)nnc1C1CCCN(C(=O)CCC(N)=O)C1 (stereo not drawn) | 11.64 |
| O=C(c1ccco1)N1Cc2nccn2CC(Cn2ncccc2=O)C1 (stereo not drawn) | 108.6 |
| Cc1ncsc1CCC(=O)NCc1csc(N(C)C)n1 | 8.732 |
| O=C(Cc1ccsc1)N1CCCC2(COCCN(CC3CC3)C2)C1.O=C(O)C(F)(F)F (stereo not drawn) | -6.273 |
| CCn1ccnc1CNCC1CCCN1c1cc(NC)ncn1 (stereo not drawn) | -2.475 |
| Cc1ccc(C(=O)N2CCc3ncnc(C)c3CC2)cn1 | -9.03 |
| CSCC[C@@H](CO)Nc1ccc(-c2nc(-c3ccccc3C)no2)cn1 | 8.283 |
| COCC(=O)N1CCC[C@]2(C(=O)N(C)C)CN(c3ccccn3)C[C@@H]2C1.O=C(O)C(F)(F)F | -6.724 |
| CCOC1CC2(CCN(C(=O)COC)CC2)c2cc(C)ccc21 (stereo not drawn) | 10.7 |

| SMILES | Percent Effect [%] |
| --- | --- |
| Cc1noc(Cl)c1CC(=O)NCC(C)(O)c1ccc(F)cc1F (stereo not drawn) | 5.104 |
| CN(CC(=O)NC(C)(C)C)Cc1nc(-c2ccccc2)c[nH]1 | -12.75 |
| CCN(CC1CCCO1)C(=O)NCCNC(=O)c1ccccc1F (stereo not drawn) | 93.7 |
| CCN(Cc1noc(C2CC2)n1)Cc1ccc(C#N)cc1F | -1.413 |
| CN1CCN(C(CNC(=O)CCn2cccn2)c2cccs2)CC1 (stereo not drawn) | 11.34 |
| CC(C)C(NC(=O)Nc1cnn(CC(N)=O)c1)c1ccc(Cl)cc1 (stereo not drawn) | 4.509 |
| CC(=O)c1cccc(NC(=O)Cn2cnc(-c3cccs3)cc2=O)c1 | 8.004 |
| CC[C@@H]1N(CC2CCOCC2)CCC[C@]12CCC(=O)N2.O=C(O)C(F)(F)F | -7.738 |
| Cc1cc(N2CCC(Cc3ncccn3)C2)ncn1 (stereo not drawn) | 90.07 |
| Cc1ccc(OC2(C(=O)O)CCN(C(=O)c3nc(C)oc3C)CC2)cn1 | -0.6346 |
| Cc1cc(S(=O)(=O)Nc2cccc(OC(F)F)c2)sc1C(=O)O | -5.292 |
| Cc1nccc(N2CC[C@@H]3[C@@H](CCC(=O)N3CCc3ccccc3)C2)n1 | -6.653 |
| CN(C(=O)Cc1coc(-c2ccccc2)n1)C1(C#N)CCC1 | 4.147 |
| CC(C)n1cc(C(=O)NC2CCS(=O)(=O)C2)c2ccccc2c1=O (stereo not drawn) | 104.9 |
| CS(=O)(=O)NC[C@@H]1OC[C@H]2CN(C(=O)c3ccc[nH]3)CC[C@H]21 | -14.53 |
| COc1cccc(CNc2cc(C)nc(-c3ccncc3)n2)c1OC | -14.13 |
| CC(C)Sc1ncccc1C(=O)NCc1ccc(CS(C)(=O)=O)cc1 | 3.251 |
| CCOC(=O)c1coc(N2CCN(Cc3cccc(OC)c3)C(=O)C2)n1 | -20.43 |
| Cn1cc(CCCN2CCN(C(=O)c3cccc(O)c3)CC2)cn1 | -1.766 |
| O=C(CNc1ccc(OC2CCOC2)cc1)NCc1ccco1 (stereo not drawn) | 104.1 |
| COc1ccc(CN(Cc2c[nH]cn2)CC2CCCO2)c(OC)c1.O=C(O)CC(O)(CC(=O)O)C(=O)O (stereo not drawn) | 99.96 |
